Activity calls are given as the source filed them. The calls were made as follows: active = hit-call score of the fitted dose curve at least 0.9, where 1 is the maximum; inactive = score below 0.9.
Tests used:
Settings in all cases: mRNA level, 48 h; actives raise or lower the signal
[1] = read-out: Alpha-fetoprotein (AFP) gene, AFP (gene 174); assay: LTEA_HepaRG_AFP: Life Technologies and Expression Analysis (LTEA) Assay for Alpha-fetoprotein (AFP) gene using HepaRG (AID 2283472)
Method in brief: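 Differentiated human HepaRG cells exposed 48 h in serum-free induction medium, 8-point half-log series from 100 uM in 0.5% DMSO, duplicate. AFP mRNA by qRT-PCR, normalized to ACTB, GAPDH, POLR2A; bidirectional fit vs DMSO.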

BCL2L11 (gene 10018) = assay: LTEA_HepaRG_BCL2L11: Life Technologies and Expression Analysis (LTEA) Assay for Bcl-2 (BCL2L11) gene using HepaRG (AID 2283473)
Method in brief: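 Cells were plated, cultured 48 h, switched to serum-free induction medium, then dosed in duplicate for 48 h at eight half-log concentrations up to 100 uM. Lysates underwent RNA isolation and TaqMan qRT-PCR; gain or loss versus DMSO was fitted.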

[2] = read-out: Apolipoprotein A-V (APOA5) gene, APOA5 (gene 116519); assay: LTEA_HepaRG_APOA5: Life Technologies and Expression Analysis (LTEA) Assay for Apolipoprotein A-V (APOA5) gene using HepaRG (AID 2283474)
Method in brief: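 Human liver HepaRG cells are treated 48 h with test chemicals (100 uM top, half-log dilutions, 0.5% DMSO). APOA5 mRNA induction or loss is measured by qRT-PCR relative to vehicle.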

[3] = read-out: Apoptosis regulator Bcl-2 (Homo sapiens) (UniProt P10415); assay: LTEA_HepaRG_BCL2: Life Technologies and Expression Analysis (LTEA) Assay for Bcl-2 gene using HepaRG (AID 2283475)
Method in brief: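 Differentiated human HepaRG cells in serum-free induction medium exposed 48 h, in duplicate, to 8-point half-log series from 100 uM in 0.5% DMSO. BCL2 mRNA by qRT-PCR (TaqMan/Fluidigm), normalized to ACTB, GAPDH, POLR2A; bidirectional fit against DMSO.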

[4] = read-out: Bcl-2 (BID) gene, BID (gene 637); assay: LTEA_HepaRG_BID: Life Technologies and Expression Analysis (LTEA) Assay for Bcl-2 (BID) gene using HepaRG (AID 2283476)
Method in brief: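 Gene expression by qRT-PCR in HepaRG cells after 48 h exposure, duplicate wells, eight half-log concentrations topping at 100 uM in 0.5% DMSO. Normalized to ACTB, GAPDH, POLR2A; bidirectional fitting relative to DMSO.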

Caspase-3 (Homo sapiens) = Caspase-3 (Homo sapiens) (UniProt P42574); assay: LTEA_HepaRG_CASP3: Life Technologies and Expression Analysis (LTEA) Assay for cysteine-aspartic acid protease (CASP3) using HepaRG (AID 2283477)
Caspase-3 (Homo sapiens), sequence (P42574 whole entry, looked up): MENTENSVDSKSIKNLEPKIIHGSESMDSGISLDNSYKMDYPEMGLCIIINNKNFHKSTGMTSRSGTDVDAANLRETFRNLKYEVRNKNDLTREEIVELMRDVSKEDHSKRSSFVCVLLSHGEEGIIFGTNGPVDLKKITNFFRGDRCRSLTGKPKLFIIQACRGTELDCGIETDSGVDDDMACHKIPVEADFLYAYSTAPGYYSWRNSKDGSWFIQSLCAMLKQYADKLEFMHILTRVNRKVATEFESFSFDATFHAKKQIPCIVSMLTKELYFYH
Method in brief: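 In HepaRG liver cells dosed for 48 h at up to 100 uM (eight-point, duplicate), CASP3 expression changes are scored by qRT-PCR. Activity is fitted in both directions with 0.5% DMSO as baseline.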

[5] = read-out: Cytochrome P450 (CYP24A1), CYP24A1 (gene 1591); assay: LTEA_HepaRG_CYP24A1: Life Technologies and Expression Analysis (LTEA) Assay for Cytochrome P450 (CYP24A1) using HepaRG (AID 2283478)
Method in brief: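 Human liver HepaRG cultures receive each chemical for 48 h across an eight-point half-log series topping at 100 uM in 0.5% DMSO. Induction or suppression of CYP24A1 mRNA is scored relative to vehicle after housekeeping-gene normalization.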

[6] = read-out: Cytochrome P450 (CYP1A2), CYP1A2 (gene 1544); assay: LTEA_HepaRG_CYP1A2: Life Technologies and Expression Analysis (LTEA) Assay for Cytochrome P450 (CYP1A2) using HepaRG (AID 2283479)
Method in brief: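 Assesses CYP1A2 mRNA in human HepaRG liver cells after 48 h chemical exposure at up to 100 uM. Values come from qRT-PCR with bidirectional curve fitting relative to DMSO.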

[7] = read-out: cysteine-aspartic acid protease (CASP8), CASP8 (gene 841); assay: LTEA_HepaRG_CASP8: Life Technologies and Expression Analysis (LTEA) Assay for cysteine-aspartic acid protease (CASP8) using HepaRG (AID 2283480)
Method in brief: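 Differentiated human HepaRG cells, plated 48 h then switched to serum-free induction medium, were exposed in duplicate for 48 h to 8 half-log concentrations up to 100 uM in 0.5% DMSO. CASP8 mRNA was quantified by qRT-PCR, normalized to ACTB/GAPDH/POLR2A.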

[8] = read-out: Cytochrome P450 (CYP2B6), CYP2B6 (gene 1555); assay: LTEA_HepaRG_CYP2B6: Life Technologies and Expression Analysis (LTEA) Assay for Cytochrome P450 (CYP2B6) using HepaRG (AID 2283481)
Method in brief: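 Using 48 h treatment of HepaRG cells in serum-free induction medium, concentrations spanned half-log steps from 100 uM in 0.5% DMSO vehicle. CYP2B6 mRNA induction or loss is scored by qRT-PCR against DMSO.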

[9] = read-out: Cytochrome P450 2C19 (Homo sapiens) (UniProt P33261); assay: LTEA_HepaRG_CYP2C19: Life Technologies and Expression Analysis (LTEA) Assay for CYP2C19 using HepaRG (AID 2283482)
Method in brief: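 Human HepaRG liver cells received test chemicals for 48 h (highest 100 uM, half-log dilutions in 0.5% DMSO). CYP2C19 mRNA induction or loss is read by multiplexed qRT-PCR and fitted in both directions versus vehicle.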

CYP2C8 (gene 1558) = assay: LTEA_HepaRG_CYP2C8: Life Technologies and Expression Analysis (LTEA) Assay for CYP2C8 using HepaRG (AID 2283483)
Method in brief: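 Differentiated human HepaRG cells were exposed for 48 h in serum-free induction medium to eight half-log concentrations up to 100 uM in 0.5% DMSO, in duplicate. CYP2C8 mRNA was measured by TaqMan qRT-PCR, normalized to ACTB, GAPDH and POLR2A, and fitted bidirectionally against DMSO.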

CYP2C9 (gene 1559) = assay: LTEA_HepaRG_CYP2C9: Life Technologies and Expression Analysis (LTEA) Assay for CYP2C9 using HepaRG (AID 2283484)
Method in brief: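 Differentiated human HepaRG cells were exposed 48 h in serum-free induction medium to eight half-log concentrations up to 100 uM in 0.5% DMSO. CYP2C9 mRNA was measured by qRT-PCR, normalized to ACTB, GAPDH and POLR2A, and fitted bidirectionally against DMSO.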

CYP2E1 (gene 1571) = assay: LTEA_HepaRG_CYP2E1: Life Technologies and Expression Analysis (LTEA) Assay for CYP2E1 using HepaRG (AID 2283485)
Method in brief: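 HepaRG cells, plated 48 h, then exposed 48 h in serum-free induction medium to eight half-log concentrations from 100 uM in 0.5% DMSO, duplicate. CYP2E1 mRNA by qRT-PCR, normalized to ACTB/GAPDH/POLR2A; bidirectional fit versus DMSO.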

CYP4A11 (gene 1579) = assay: LTEA_HepaRG_CYP4A11: Life Technologies and Expression Analysis (LTEA) Assay for CYP4A11 using HepaRG (AID 2283486)
Method in brief: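 Readout is CYP4A11 mRNA induction or suppression (qRT-PCR, ACTB/GAPDH/POLR2A normalization) in human HepaRG cells after 48 h chemical treatment, concentrations to 100 uM in 0.5% DMSO, fitted bidirectionally against vehicle.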

[10] = read-out: DNA damage-inducible transcript 3 (DDIT3), DDIT3 (gene 1649); assay: LTEA_HepaRG_DDIT3: Life Technologies and Expression Analysis (LTEA) Assay for DNA damage-inducible transcript 3 (DDIT3) using HepaRG (AID 2283488)
Method in brief: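 HepaRG cells, 48 h after plating, exposed 48 h in serum-free induction medium to 8 half-log concentrations up to 100 uM in 0.5% DMSO, in duplicate. DDIT3 mRNA measured by TaqMan qRT-PCR, normalized to ACTB, GAPDH and POLR2A. Fitted bidirectionally against DMSO.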

[11] = read-out: Pro-epidermal growth factor (Homo sapiens) (UniProt P01133); assay: LTEA_HepaRG_EGF: Life Technologies and Expression Analysis (LTEA) Assay for Epidermal growth factor (EGF) using HepaRG (AID 2283489)
Method in brief: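 EGF expression changes in human HepaRG cells are scored by bidirectional fitting relative to 0.5% DMSO controls. Chemicals are tested at eight half-log concentrations up to 100 uM for 48 h in serum-free induction medium.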

[12] = read-out: Early growth response protein 1 (EGR1) transcription factor, EGR1 (gene 1958); assay: LTEA_HepaRG_EGR1: Life Technologies and Expression Analysis (LTEA) Assay for Early growth response protein 1 (EGR1) transcription factor using HepaRG (AID 2283490)
Method in brief: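 Differentiated human HepaRG cells in serum-free induction medium were exposed in duplicate for 48 h to eight concentrations (top 100 uM, half-log steps) in 0.5% DMSO. EGR1 mRNA was quantified by qRT-PCR, normalized to ACTB, GAPDH and POLR2A, and fitted bidirectionally versus DMSO.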

[13] = read-out: Ezrin (EZR), EZR (gene 7430); assay: LTEA_HepaRG_EZR: Life Technologies and Expression Analysis (LTEA) Assay for Ezrin (EZR) using HepaRG (AID 2283491)
Method in brief: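 EZR transcript levels came from Fluidigm qRT-PCR and were normalized to three housekeeping genes after 48 h chemical exposure of HepaRG cells. Dosing used an 8-point half-log series with a 100 uM top concentration in 0.5% DMSO, tested in duplicate; both directions were fitted versus vehicle.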

[14] = read-out: Cytochrome P450 3A4 (Homo sapiens) (UniProt P08684); assay: LTEA_HepaRG_CYP3A4: Life Technologies and Expression Analysis (LTEA) Assay for CYP3A4 using HepaRG (AID 2283487)
Method in brief: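 Differentiated HepaRG cells, plated 48 h, then dosed 48 h in serum-free induction medium with 0.5% DMSO, 8 half-log concentrations up to 100 uM, duplicate. CYP3A4 mRNA by qRT-PCR, normalized to ACTB/GAPDH/POLR2A; bidirectional fit versus DMSO.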

Measured: AC50

Apoptosis regulator Bcl-2 (Homo sapiens), sequence (P10415 whole entry, looked up): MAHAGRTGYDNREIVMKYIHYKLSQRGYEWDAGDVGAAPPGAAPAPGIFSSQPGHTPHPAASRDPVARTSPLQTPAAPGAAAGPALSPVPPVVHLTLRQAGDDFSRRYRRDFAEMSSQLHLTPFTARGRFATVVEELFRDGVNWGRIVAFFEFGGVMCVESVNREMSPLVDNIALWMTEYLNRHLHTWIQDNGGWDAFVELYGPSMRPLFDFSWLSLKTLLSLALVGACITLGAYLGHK
Cytochrome P450 2C19 (Homo sapiens), sequence (P33261 whole entry, looked up): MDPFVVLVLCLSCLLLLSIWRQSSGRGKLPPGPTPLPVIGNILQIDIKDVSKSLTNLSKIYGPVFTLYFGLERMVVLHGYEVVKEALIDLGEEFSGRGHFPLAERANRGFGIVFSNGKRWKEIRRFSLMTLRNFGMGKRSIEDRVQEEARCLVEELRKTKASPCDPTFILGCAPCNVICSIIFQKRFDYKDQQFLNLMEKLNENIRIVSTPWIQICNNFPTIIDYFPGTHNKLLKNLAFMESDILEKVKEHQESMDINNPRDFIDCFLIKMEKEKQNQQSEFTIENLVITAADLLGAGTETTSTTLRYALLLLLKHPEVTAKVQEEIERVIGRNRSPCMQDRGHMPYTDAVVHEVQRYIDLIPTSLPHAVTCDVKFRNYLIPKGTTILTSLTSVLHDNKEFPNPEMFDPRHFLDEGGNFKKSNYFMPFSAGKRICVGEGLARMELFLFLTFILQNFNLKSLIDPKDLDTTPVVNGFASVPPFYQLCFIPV
Cytochrome P450 3A4 (Homo sapiens), sequence (P08684 whole entry, looked up): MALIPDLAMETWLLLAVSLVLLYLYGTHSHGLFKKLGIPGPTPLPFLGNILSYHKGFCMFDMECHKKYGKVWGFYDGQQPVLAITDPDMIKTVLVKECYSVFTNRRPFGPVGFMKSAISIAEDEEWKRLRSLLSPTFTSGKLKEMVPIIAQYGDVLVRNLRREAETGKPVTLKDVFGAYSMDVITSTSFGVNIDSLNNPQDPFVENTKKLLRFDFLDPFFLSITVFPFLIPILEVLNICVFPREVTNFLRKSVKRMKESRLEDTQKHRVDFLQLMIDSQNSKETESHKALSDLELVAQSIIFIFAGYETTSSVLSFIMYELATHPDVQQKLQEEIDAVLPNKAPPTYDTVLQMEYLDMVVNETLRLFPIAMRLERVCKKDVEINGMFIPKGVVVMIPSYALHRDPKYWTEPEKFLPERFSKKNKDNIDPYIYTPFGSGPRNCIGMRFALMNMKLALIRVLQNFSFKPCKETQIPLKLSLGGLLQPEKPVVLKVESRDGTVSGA

CCOC(=O)[C@]1(c2ccccc2)Oc2ccccc2[C@@H]1N
inactive: [1] | BCL2L11 (gene 10018) | [4] | Caspase-3 (Homo sapiens) | [5] | [7] | CYP2C8 (gene 1558) | [12] | [13]
active: [2] 83.3 µM | [3] 88.7 µM | [6] 15.8 µM | [8] 81.9 µM | [9] 78.2 µM | CYP2C9 (gene 1559) 74.3 µM | CYP2E1 (gene 1571) 75.2 µM | CYP4A11 (gene 1579) 79.7 µM | [10] 76.8 µM | [11] 75.6 µM

CCNS(=O)(=O)C(F)(F)C(F)(F)C(F)(F)C(F)(F)C(F)(F)C(F)(F)C(F)(F)C(F)(F)F
active: [1] 65.2 µM | [2] 48.2 µM | CYP2E1 (gene 1571) 48.2 µM | CYP4A11 (gene 1579) 12 µM | [12] 35.6 µM
not listed: [9]
inactive: all other assays above

COC(=O)c1ccccc1N
not listed: [14]
inactive: all other assays above

ClC1=C(Cl)[C@]2(Cl)[C@H]3[C@H]([C@@H]4C=C[C@H]3C4)[C@@]1(Cl)C2(Cl)Cl
active: [1] 50 µM | [8] 2.2 µM | [9] 3.63 µM | CYP2C8 (gene 1558) 1.45 µM | CYP2E1 (gene 1571) 23 µM | CYP4A11 (gene 1579) 29.6 µM
not listed: [14]
inactive: all other assays above

CC(C)(C)C(O)(CCc1ccc(Cl)cc1)Cn1cncn1 (stereo unspecified)
active: [1] 62.2 µM | [2] 79.4 µM | [3] 79 µM | [6] 2.92 µM | [8] 91.4 µM | [9] 12.1 µM | CYP2C8 (gene 1558) 11.4 µM | CYP2C9 (gene 1559) 85.9 µM | CYP2E1 (gene 1571) 50 µM | CYP4A11 (gene 1579) 55.2 µM | [12] 90.1 µM
inactive: BCL2L11 (gene 10018) | [4] | Caspase-3 (Homo sapiens) | [5] | [7] | [11] | [13]

CNC(=O)Oc1cccc2c1OC(C)(C)C2
active: [1] 9.92 µM | [8] 3.94 µM | CYP2E1 (gene 1571) 23.7 µM
not listed: [9] | [14]
inactive: all other assays above

[As]#[In]
active: [8] 39 µM
not listed: CYP2E1 (gene 1571)
inactive: all other assays above

From PubChem BioAssay (EPA / NIEHS)
